Assay outcomes: PubChem, National Center for Advancing Translational Sciences (NCATS)
VP16 counter: VP16 counterscreen qHTS for inhibitors of ROR gamma transcriptional activity. 3.5% of 310,000 active. Potency, µM (titrated, usually from 53.6 µM), most hits filed as inhibitors. Drosophila S2 Gal4-VP16 UAS-luciferase, luminescence, 20 h;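 further: Gal4-VP16 expression switched on by copper sulfate through the metallothionein promoter; nearly all actives have a fitted effect of over 50% in size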
TDP1 cell noCPT: qHTS for Inhibitors of human tyrosyl-DNA phosphodiesterase 1 (TDP1): qHTS in cells in absence of CPT; DT40 Tdp1-/- hTDP1 cells, no CPT, ATP luminescence, 48 h; Potency, µM (series often up to 46.2 µM), hits mostly inhibitors; 15% of 420,000 active; AID 686978, 2013; further: nearly all actives have a fitted effect of over 55% in size
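Cells were dispensed at 400 per well, compounds added by pin tool, plates incubated ≥48 hr at 37 °C, then CellTiter-Glo added for 30 min at room temperature before luminescence reading. Line: DT40 Tdp1-/- complemented with hTDP1; camptothecin omitted.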
ELG1 DNA repair: qHTS screen for small molecules that inhibit ELG1-dependent DNA repair in human embryonic kidney (HEK293T) cells expressing luciferase-tagged ELG1; HEK293T ELG1-luciferase reporter, luminescence, 16 h; DNA damage induced by 5-fluorouridine; Potency, µM (doses to about 46.1 µM), most hits filed as inhibitors; 2.3% of 330,000 active; AID 504467, 2011; further: nearly all actives have a fitted effect of over 55% in size
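Cells (2,000 per well) received 5-fluorouridine plus test compound or DMSO and were incubated 16 hr at 37 °C, 5% CO2. Luciferase activity was read by luminescence 30 min after ONE-Glo addition; signal suppression marked inhibition of damage-induced ELG1 function.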
IL1B secr inh: qHTS for Inhibitors of Inflammasome Signaling: IL-1-beta AlphaLISA Primary Screen; THP-1 LPS/ATP IL-1B secretion, AlphaLISA, 16 h; hits give low values; activity change, % at 57.5 µM; 4.7% of 360,000 active; in the data active means activity change below about -50%; inconclusive means mostly about -30% to -49%
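Secreted IL-1B measured by AlphaLISA bead assay after 16 h compound exposure of THP-1 cells; compounds (final up to 57.5 uM) added 1 h before LPS (250 ng/mL) and ATP (1.25 mM) stimulation; lower signal means less secretion.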
RORgamma inh: qHTS for inhibitors of ROR gamma transcriptional activity. Drosophila S2 Gal4-RORgamma UAS-luciferase reporter, 20 h. Potency, µM (doses to about 53.6 µM), actives largely listed as inhibitors. 5.4% of 310,000 active; further: nearly all actives have a fitted effect of over 60% in size
Target sequence (P51450 whole entry, looked up, the tested form may be a part): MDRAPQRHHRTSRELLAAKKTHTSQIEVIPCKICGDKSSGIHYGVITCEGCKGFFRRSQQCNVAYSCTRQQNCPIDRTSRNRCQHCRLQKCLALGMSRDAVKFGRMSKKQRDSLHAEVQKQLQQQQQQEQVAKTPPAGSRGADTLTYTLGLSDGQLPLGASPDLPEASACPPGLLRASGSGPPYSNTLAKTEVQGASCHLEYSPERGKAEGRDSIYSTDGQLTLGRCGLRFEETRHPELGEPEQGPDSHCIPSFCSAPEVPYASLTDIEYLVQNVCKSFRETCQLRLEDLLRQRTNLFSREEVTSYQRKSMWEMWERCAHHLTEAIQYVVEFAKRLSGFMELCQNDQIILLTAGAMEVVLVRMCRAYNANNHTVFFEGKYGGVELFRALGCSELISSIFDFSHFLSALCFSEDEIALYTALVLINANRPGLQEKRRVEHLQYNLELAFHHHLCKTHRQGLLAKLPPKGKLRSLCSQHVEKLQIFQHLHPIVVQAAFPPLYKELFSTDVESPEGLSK
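Drosophila S2 cells stably expressing Gal4-DBD/mouse RORγ fusion under metallothionein promoter plus UAS-luciferase; compound 1 h, then 700 uM CuSO4 induction for 20 h at ambient temperature; inhibition read as reduced luminescence.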
TDP1 cell CPT: qHTS for Inhibitors of human tyrosyl-DNA phosphodiesterase 1 (TDP1): qHTS in cells in presence of CPT; chicken DT40 Tdp1-/-;hTDP1 cells + 20 nM CPT, ATP luminescence, 48 h; Potency, µM (doses to about 46.2 µM), hits mostly inhibitors; 12% of 420,000 active; further: nearly all actives have a fitted effect of over 55% in size
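Chicken DT40 Tdp1-/- cells complemented with human TDP1, 400 cells/well, exposed to compounds plus 20 nM camptothecin for at least 48 h at 37 C; viability read as ATP content by CellTiter-Glo luminescence.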
Hits are given with their value; ! = not active in a repeat; [ ] = remark or other dose. The list is not random: actives were taken first. Their share in the collection is about 21%. Unless noted, the call rests on the fitted dose curve; in most records, active means well fitted curve in the direction sought with a large enough effect; inconclusive means small, poorly fitted or top-dose-only effect, or another doubt; inactive means no such curve, though single readings can be large; an effect the other way counts as inactive or inconclusive.

For O=C(N/N=C/C=C/c1ccccc1[N+](=O)[O-])c1ccncc1 the results were VP16 counter 20µM, TDP1 cell noCPT inconclusive, ELG1 DNA repair inactive, IL1B secr inh inactive, RORgamma inh 11.2µM and TDP1 cell CPT inconclusive.
CC(=O)Nc1cccc(NC(=O)c2ccc([N+](=O)[O-])cc2Cl)c1 was read as VP16 counter inactive, TDP1 cell noCPT inconclusive, ELG1 DNA repair inactive, IL1B secr inh inactive, RORgamma inh inactive and TDP1 cell CPT inactive.
Screening Cc1cc(NC(=O)c2cncc(Br)c2)ccc1NC(=O)c1cc2ccccc2o1 returned VP16 counter 11µM, TDP1 cell noCPT 8.2µM, ELG1 DNA repair inconclusive, IL1B secr inh inconclusive, RORgamma inh inconclusive and TDP1 cell CPT 13µM.
CC1=C(C(=O)N2CCOCC2)CC(CC(=O)NCCCN(C)C)C(=O)N1Cc1ccc(F)cc1 (stereo unspecified) was read as TDP1 cell noCPT inactive, IL1B secr inh inactive and TDP1 cell CPT inactive.
For Cc1cccc(-n2c(-c3ccncc3)n[nH]c2=S)c1 the results were VP16 counter inactive, TDP1 cell noCPT inactive, ELG1 DNA repair inactive, IL1B secr inh inactive, RORgamma inh inconclusive and TDP1 cell CPT inactive.
CCCC[C@@H]1C[C@H]1C(NC(=O)c1ccc(C(F)(F)F)cc1)c1ccc(C(=O)OC)cc1 (stereo partly specified) was read as VP16 counter inactive and RORgamma inh inactive.
`CCOc1ccc(CCN2C(=O)C(=O)N([C@@H](CC(C)C)CN3CCC[C@H]3CN3C(=O)C(=O)NC[C@@H]3Cc3ccc(O)cc3)C[C@@H]2CC(C)C)cc1` gave TDP1 cell noCPT inconclusive, IL1B secr inh -54 and TDP1 cell CPT inconclusive.
For Cn1cncc1C#Cc1c(C=O)[nH]c2ccccc12 the results were TDP1 cell noCPT 10µM, ELG1 DNA repair inconclusive, IL1B secr inh inactive and TDP1 cell CPT 5.8µM.
`COc1cc(CN2CCCC(c3nc(-c4ccncc4)ncc3-c3ccccc3)C2)ccc1O` (stereo unspecified) gave TDP1 cell noCPT inactive and TDP1 cell CPT inactive[9.04 µM].
`C[C@@H]1C=CCC(=O)OC[C@H](C)C(=O)OC[C@H]2O[C@H]1C=C[C@@H]2O` gave VP16 counter inactive[10 µM] and RORgamma inh inactive[10 µM].
For CNCCC=C1c2ccccc2CCc2ccccc21 the results were VP16 counter inactive, TDP1 cell noCPT 20.6µM, ELG1 DNA repair inactive, IL1B secr inh -64.3, RORgamma inh inactive and TDP1 cell CPT 9.2µM.
`COc1cc(OC)c(NC(=O)c2oc3ccc4c(c3c2C)C(=O)CC(C)(C)O4)cc1Cl` gave TDP1 cell noCPT inactive and TDP1 cell CPT inactive.
`O=C(Nc1ccc(Oc2ccccc2)cc1)C1CCN(S(=O)(=O)c2ccccc2)CC1` gave TDP1 cell noCPT 9.2µM and TDP1 cell CPT inconclusive.
CCOc1ccc(C(c2c(O)cc(C)n(CCOC)c2=O)N2CCC(C)CC2)cc1 (stereo unspecified) was read as TDP1 cell noCPT inactive and TDP1 cell CPT inactive.
Screening CN(C)c1ccc(/C=C/c2cccc3cc4ccccc4nc23)cc1 returned TDP1 cell noCPT 0.13µM and TDP1 cell CPT 0.1µM.
Screening CCn1c(=N)n(CC(O)COc2cccc(C)c2)c2ccccc21 (stereo unspecified) returned VP16 counter inactive, TDP1 cell noCPT 9.2µM, ELG1 DNA repair inconclusive, IL1B secr inh inconclusive, RORgamma inh inactive and TDP1 cell CPT 14.6µM.
For COc1ccc(/C=C2\CN(Cc3ccccc3)C/C(=C\c3ccc(OC)cc3)C2=O)cc1 the results were VP16 counter inconclusive, TDP1 cell noCPT 16µM, ELG1 DNA repair inconclusive, IL1B secr inh inactive, RORgamma inh inactive and TDP1 cell CPT 10µM.
O=C(CCc1nc(-c2cccs2)no1)Nc1ccccc1[N+](=O)[O-] was read as TDP1 cell noCPT inconclusive and TDP1 cell CPT inactive.
Screening CN(C)C(=O)c1ccc(N=Nc2c(O)c3ccccc3[nH]c2=O)cc1 returned TDP1 cell noCPT 21µM, IL1B secr inh inactive and TDP1 cell CPT 21µM.
Screening Cc1ccc(NC2CCCN(C(=O)C3CCCCC3)C2)cc1C (stereo unspecified) returned VP16 counter inactive, TDP1 cell noCPT inconclusive, ELG1 DNA repair inconclusive, IL1B secr inh inactive, RORgamma inh inactive and TDP1 cell CPT inactive.
`COC(=O)c1[nH]c2cc(OC)c(OC)cc2c1NC(=O)CN1C[C@H]2C[C@@H](C1)c1cccc(=O)n1C2` gave TDP1 cell noCPT inactive, ELG1 DNA repair inactive, IL1B secr inh inactive and TDP1 cell CPT inactive.
For Nc1nc2ccc(Cl)cc2cc1C(=O)NCCc1ccc(O)cc1 the results were TDP1 cell noCPT 18µM, IL1B secr inh inactive and TDP1 cell CPT inconclusive.
`Cc1cc(N2CCCC2)ccc1NC(=O)CN1C(=O)NC2(CCCCC2)C1=O` gave TDP1 cell noCPT inactive, ELG1 DNA repair inactive, IL1B secr inh inactive and TDP1 cell CPT inactive.
Screening CCC(c1nnnn1-c1ccc2c(c1)OCCO2)N1CCN(Cc2c(F)cccc2Cl)CC1 (stereo unspecified) returned TDP1 cell noCPT 23µM, IL1B secr inh inconclusive and TDP1 cell CPT inconclusive.
For O=[N+]([O-])c1cc(S(=O)(=O)Nc2cccc(Cl)c2)ccc1N/N=C/c1ccc(N2CCOCC2)cc1 the results were VP16 counter inactive, TDP1 cell noCPT 10.3µM, ELG1 DNA repair inactive, IL1B secr inh inactive, RORgamma inh inactive and TDP1 cell CPT inconclusive.
Screening CCOC(=O)c1c(C)[nH]c(C)c1S(=O)(=O)N1CCN(c2ccccc2OC)CC1 returned TDP1 cell noCPT inactive and TDP1 cell CPT inactive.
For COc1ccc2oc(-c3ccc(NC(=O)c4ccc(N5CCOCC5)c([N+](=O)[O-])c4)cc3)nc2c1 the results were VP16 counter inactive, TDP1 cell noCPT 2.1µM, ELG1 DNA repair inactive, IL1B secr inh inactive, RORgamma inh inactive and TDP1 cell CPT inconclusive.
`CC1=C(c2ccc(C)c(C)c2)S(=O)(=O)N=C1N1CCC(C(=O)N2CCC(C(N)=O)CC2)CC1` gave TDP1 cell noCPT inactive and TDP1 cell CPT inactive.
For Cc1ccc(OCc2nnc(SCC(=O)c3cccc([N+](=O)[O-])c3)n2C)cc1 the results were VP16 counter inconclusive, TDP1 cell noCPT inconclusive, ELG1 DNA repair inactive, IL1B secr inh inactive, RORgamma inh 2µM and TDP1 cell CPT inconclusive.
